From PubChem BioAssay (EPA / NIEHS)
Records with an inconclusive call do not appear. Active and inactive are the calls of the source. How the source made its calls: active means hit-call score of the fitted dose curve at least 0.9, where 1 is the maximum; inconclusive means response in the unintended direction; inactive means score below 0.9.

Columns and labels:
[1] = biological target: Cellular tumor antigen p53 (Homo sapiens) (UniProt P04637); assay: TOX21_p53_BLA_p2_ratio: Tox21 HCT-116 p53 Agonism Beta-lactamase Assay, Ratio, Phase 2 (AID 2283592)
Cellular tumor antigen p53 (Homo sapiens), sequence (P04637 whole entry, looked up): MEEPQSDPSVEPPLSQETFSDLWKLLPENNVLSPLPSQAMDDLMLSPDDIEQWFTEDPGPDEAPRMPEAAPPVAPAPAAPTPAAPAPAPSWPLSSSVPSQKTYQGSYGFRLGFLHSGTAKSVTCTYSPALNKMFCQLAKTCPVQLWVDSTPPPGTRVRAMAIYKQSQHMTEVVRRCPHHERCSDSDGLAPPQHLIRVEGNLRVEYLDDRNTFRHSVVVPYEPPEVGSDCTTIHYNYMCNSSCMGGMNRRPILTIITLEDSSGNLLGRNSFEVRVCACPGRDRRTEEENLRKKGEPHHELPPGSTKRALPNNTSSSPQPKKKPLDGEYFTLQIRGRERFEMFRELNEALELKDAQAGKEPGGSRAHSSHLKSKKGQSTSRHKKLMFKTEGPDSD
Outline: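 HCT-116 cells with p53-responsive beta-lactamase reporter, 4000 cells/well, preincubated 5 h, then compound in DMSO (217-fold dilution) for 16 h at 37C. CCF4-AM substrate 2 h at room temperature; 460/530 nm emission ratio fitted upward versus DMSO.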

[2] = TOX21_p53_BLA_p5_viability: Viability Assessment in the Tox21 HCT-116 p53 Agonism Beta-lactamase Assay, Phase 5 (AID 2283600)
Outline: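 HCT-116 p53 beta-lactamase reporter cells, 4000/well, were exposed to compound (pin transfer, 217-fold dilution) for 16 hours at 37C. Cellular ATP was read by CellTiter-Glo luminescence after 30 min at room temperature.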

[3] = biological target: Cellular tumor antigen p53 (Homo sapiens) (UniProt P04637); assay: TOX21_p53_BLA_p4_ratio: Tox21 HCT-116 p53 Agonism Beta-lactamase Assay, Ratio, Phase 4 (AID 2283601)
Outline: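 Signal is the blue/green (460nm/530nm) ratio of cleaved versus uncleaved CCF4-AM substrate, read after 2 h substrate loading. Cells were HCT116 carrying the p53-responsive beta-lactamase reporter, dosed 16 h at 37C, 5% CO2; CellTiter-Glo measured in parallel.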

[4] = TOX21_p53_BLA_p3_viability: Viability Assessment in the Tox21 HCT-116 p53 Agonism Beta-lactamase Assay, Phase 3 (AID 2283593)
Outline: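 Cellular ATP was quantified by CellTiter-Glo luminescence, read after 30 min at room temperature. Beforehand, HCT116 cells (4000/well) received compound 5 h post-seeding, 217-fold diluted from DMSO, then incubated 16 h at 37C.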

[5] = biological target: Cellular tumor antigen p53 (Homo sapiens) (UniProt P04637); assay: TOX21_p53_BLA_p3_ratio: Tox21 HCT-116 p53 Agonism Beta-lactamase Assay, Ratio, Phase 3 (AID 2283596)
Outline: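 HCT116 p53-bla cells (4000/well) given compound in DMSO (217-fold dilution) after 5 h, incubated 16 h at 37C. CCF4-AM substrate 2 h at room temperature; 460/530 nm emission ratio, gain fitted against DMSO.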

[6] = TOX21_p53_BLA_p4_viability: Viability Assessment in the Tox21 HCT-116 p53 Agonism Beta-lactamase Assay, Phase 4 (AID 2283597);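 further: hits lower the luminescence signal meaning cytotoxicity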
Outline: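 HCT-116 p53-bla cells, 4000/well, dosed after 5 h attachment and incubated 16 h at 37 °C, 5% CO2. Viability from CellTiter-Glo ATP luminescence after 30 min at room temperature, taken after the beta-lactamase read; loss of signal indicates cytotoxicity.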

[7] = biological target: Cellular tumor antigen p53 (Homo sapiens) (UniProt P04637); assay: TOX21_p53_BLA_p5_ratio: Tox21 HCT-116 p53 Agonism Beta-lactamase Assay, Ratio, Phase 5 (AID 2283599)
Outline: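 Beta-lactamase reporter ratio (blue 460 nm over green 530 nm, 405 nm excitation) after 2 h CCF4-AM loading, in HCT-116 cells exposed 16 h at 37 C to compounds pinned at 217-fold dilution. Increases relative to DMSO baseline scored.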

[8] = biological target: PGR (gene 5241) (UniProt P06401); assay: TOX21_PR_BLA_Followup_Antagonist_ratio: Tox21 HEK293 Progesterone Receptor (PR) Antagonism Beta-lactamase Follow-Up Assay, Ratio (AID 2283934)
PGR (gene 5241), sequence (P06401 whole entry, looked up): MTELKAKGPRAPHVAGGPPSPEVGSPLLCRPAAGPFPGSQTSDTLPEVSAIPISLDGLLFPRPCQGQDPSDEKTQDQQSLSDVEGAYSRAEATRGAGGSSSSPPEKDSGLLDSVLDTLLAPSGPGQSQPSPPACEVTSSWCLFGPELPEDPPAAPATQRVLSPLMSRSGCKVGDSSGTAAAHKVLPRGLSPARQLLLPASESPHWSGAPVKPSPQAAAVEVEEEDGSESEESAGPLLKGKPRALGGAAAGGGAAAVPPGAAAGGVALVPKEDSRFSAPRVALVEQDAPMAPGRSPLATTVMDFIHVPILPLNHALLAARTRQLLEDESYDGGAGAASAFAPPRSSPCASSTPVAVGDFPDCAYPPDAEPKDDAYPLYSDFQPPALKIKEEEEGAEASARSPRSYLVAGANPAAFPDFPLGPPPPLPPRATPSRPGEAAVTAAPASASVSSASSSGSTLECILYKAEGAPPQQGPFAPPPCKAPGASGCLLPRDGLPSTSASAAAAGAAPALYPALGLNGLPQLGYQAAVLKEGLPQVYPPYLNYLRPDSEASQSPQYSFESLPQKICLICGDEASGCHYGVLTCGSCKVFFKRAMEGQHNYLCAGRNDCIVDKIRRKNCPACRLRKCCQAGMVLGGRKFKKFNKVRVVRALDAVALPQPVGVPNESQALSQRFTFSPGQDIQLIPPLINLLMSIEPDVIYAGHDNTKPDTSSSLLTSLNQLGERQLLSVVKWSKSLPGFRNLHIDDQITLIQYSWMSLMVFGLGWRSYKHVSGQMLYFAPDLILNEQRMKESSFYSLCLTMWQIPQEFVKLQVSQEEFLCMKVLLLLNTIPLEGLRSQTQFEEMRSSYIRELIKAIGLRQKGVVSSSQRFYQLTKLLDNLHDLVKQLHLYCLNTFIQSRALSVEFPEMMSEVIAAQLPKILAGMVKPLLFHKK
Outline: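 PR-UAS-bla HEK293T cells, 3,000/well in 2% charcoal-stripped FBS, given compound plus 1nM R5020 agonist for 16 hr at 37C. Beta-lactamase FRET substrate 2 hours, ratio cleaved/uncleaved fluorescence; viability by CellTiter-Glo in same wells.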

[9] = TOX21_PR_BLA_Followup_Agonist_viability: Viability Assessment in the Tox21 HEK293 Progesterone Receptor (PR) Agonism Beta-lactamase Follow-Up Assay (AID 2283935);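 further: signal loss means lower viability so actives are cytotoxic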
Outline: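 PR-UAS-bla HEK293T cells in 2% charcoal-stripped FBS medium, plated 6 hr before compound addition, exposed 16 hr at 37C. Viability read by CellTiter-Glo ATP luminescence after 30 min at room temperature, in the same wells as the beta-lactamase readout.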

[10] = TOX21_PR_LUC_Followup_Antagonist_viability: Viability Assessment in the Tox21 HEK293 Progesterone Receptor (PR) Antagonism Luciferase Follow-Up Assay (AID 2283940)
Outline: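 HEK293-PR-A-luc cells kept in charcoal-stripped FBS medium were plated 5 h before compound addition, then exposed 16 h at 37C; viability read as cellular ATP by luciferase luminescence, loss of signal indicating cytotoxicity.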

[11] = biological target: Thyroid hormone receptor alpha (Rattus norvegicus) + Thyroid hormone receptor beta (Rattus norvegicus) (UniProt P18113+P63059); assay: TOX21_TR_LUC_GH3_Antagonist_Followup: Tox21 GH3 Thyroid Hormone Receptor Antagonism Luciferase Follow-Up Assay (AID 2283942)
Outline: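 Confirmatory qHTS, antagonist mode: T3 (1.0 nM final) + test cpd, 15 conc, 92 uM–5nM final, GH3 rat pituitary line, 24 h, 37C. Luc reporter, RLU vs DMSO.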

[12] = biological target: THRA (gene 7067) (UniProt P10827); assay: TOX21_TRA_COA_Antagonist_Followup_ratio: Tox21 Thyroid Hormone Receptor alpha Antagonism through Coactivator Recruitment Follow-Up Assay, Ratio (AID 2283953)
THRA (gene 7067), sequence (P10827 whole entry, looked up, the tested form may be a part): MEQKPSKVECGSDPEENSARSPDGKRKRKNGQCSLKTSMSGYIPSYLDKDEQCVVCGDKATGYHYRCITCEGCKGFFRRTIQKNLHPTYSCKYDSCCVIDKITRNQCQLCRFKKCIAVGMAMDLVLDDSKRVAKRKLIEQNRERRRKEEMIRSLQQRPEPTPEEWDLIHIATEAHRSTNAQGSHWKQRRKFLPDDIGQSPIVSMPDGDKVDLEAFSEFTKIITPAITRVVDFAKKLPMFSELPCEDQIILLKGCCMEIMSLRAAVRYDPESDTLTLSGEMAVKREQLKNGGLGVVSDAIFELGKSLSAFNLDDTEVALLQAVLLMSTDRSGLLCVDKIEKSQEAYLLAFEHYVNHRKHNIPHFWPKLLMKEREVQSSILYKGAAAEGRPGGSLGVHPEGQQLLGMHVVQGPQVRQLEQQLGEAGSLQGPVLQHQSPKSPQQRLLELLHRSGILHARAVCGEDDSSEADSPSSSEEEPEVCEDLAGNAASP
Outline: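 520:495 nm emission ratio (excitation 340 nm) reports fluorescein-SRC-2 peptide recruitment to GST-TRα LBD by TR-FRET with Tb anti-GST antibody. Values were normalized to DMSO (0%) and T3 control wells (100%); loss of signal indicated antagonism.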

[13] = biological target: THRB (gene 7068) (UniProt P10828); assay: TOX21_TRB_BLA_Antagonist_Followup_ratio: Tox21 Thyroid Hormone Receptor beta Antagonism Beta-lactamase (BLA) Follow-Up Assay, Ratio (AID 2283958)
THRB (gene 7068), sequence (P10828 whole entry, looked up, the tested form may be a part): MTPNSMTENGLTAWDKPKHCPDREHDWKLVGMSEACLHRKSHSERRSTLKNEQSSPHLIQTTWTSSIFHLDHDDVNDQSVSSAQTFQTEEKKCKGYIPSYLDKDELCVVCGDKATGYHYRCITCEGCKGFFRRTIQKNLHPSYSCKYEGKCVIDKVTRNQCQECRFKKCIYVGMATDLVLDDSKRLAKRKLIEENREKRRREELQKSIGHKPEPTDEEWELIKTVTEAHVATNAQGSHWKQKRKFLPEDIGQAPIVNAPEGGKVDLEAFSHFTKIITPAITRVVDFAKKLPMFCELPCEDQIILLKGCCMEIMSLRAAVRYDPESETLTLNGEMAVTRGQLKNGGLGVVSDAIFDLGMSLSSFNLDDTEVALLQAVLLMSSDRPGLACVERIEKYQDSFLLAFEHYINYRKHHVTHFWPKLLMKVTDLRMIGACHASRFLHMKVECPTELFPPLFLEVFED
Outline: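 HEK293T cells with a GAL4-TRb LBD fusion and UAS-bla reporter, 3,000 cells/well in phenol red-free DMEM with 2% charcoal-stripped FBS. Exposed 18 h at 37C to 11 concentrations in triplicate; CCF4 460:530 nm ratio after 2 h, DMSO-referenced.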

[14] = biological target: THRB (gene 7068) (UniProt P10828); assay: TOX21_TRB_COA_Antagonist_Followup_ratio: Tox21 Thyroid Hormone Receptor beta Antagonism through Coactivator Recruitment Follow-Up Assay, Ratio (AID 2283967)
Outline: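 Test compound was incubated with 5.0 nM GST-TRβ LBD in 0.10% BSA. Then 200 nM fluorescein-SRC-2 peptide and 2 nM terbium anti-GST antibody were added. TR-FRET (520:495 nm) was measured and normalized to DMSO and T3 controls.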

[15] = biological target: Retinoic acid receptor RXR-alpha (Homo sapiens) (UniProt P19793); assay: TOX21_TR_RXR_BLA_Antagonist_Followup_ratio: Tox21 Thyroid Hormone Receptor beta Retinoid X Receptor alpha (RXRa) Antagonism Beta-lactamase (BLA) Follow-Up Assay, Ratio (AID 2283972)
Retinoic acid receptor RXR-alpha (Homo sapiens), sequence (P19793 whole entry, looked up): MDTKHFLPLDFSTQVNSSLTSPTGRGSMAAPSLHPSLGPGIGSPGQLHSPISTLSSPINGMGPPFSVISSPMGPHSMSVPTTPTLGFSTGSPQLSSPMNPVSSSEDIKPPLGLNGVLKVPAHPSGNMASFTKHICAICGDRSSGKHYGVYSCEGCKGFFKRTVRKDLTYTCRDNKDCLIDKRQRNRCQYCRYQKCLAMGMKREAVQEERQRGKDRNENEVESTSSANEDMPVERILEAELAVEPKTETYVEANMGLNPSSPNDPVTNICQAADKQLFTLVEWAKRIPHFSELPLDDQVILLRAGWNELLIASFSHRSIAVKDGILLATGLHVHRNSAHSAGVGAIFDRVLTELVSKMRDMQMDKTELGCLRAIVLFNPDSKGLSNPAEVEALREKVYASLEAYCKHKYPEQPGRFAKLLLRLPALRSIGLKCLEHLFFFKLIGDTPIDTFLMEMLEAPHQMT
Outline: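 RXRa-UAS-bla HEK293T cells, 2,500/well in phenol red-free DMEM with 2% charcoal-stripped FBS, 5 h attachment, then compounds (11 concentrations, triplicate) for 16 h at 37C; FRET-B/GCCF4-AM substrate 2 h RT; 460:530 nm ratio, loss of signal vs DMSO.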

[16] = TOX21_TR_RXR_BLA_Antagonist_Followup_viability: Viability Assessment in the Tox21 Thyroid Hormone Receptor beta Retinoid X Receptor alpha (RXRa) Antagonism Beta-lactamase (BLA) Follow-Up Assay (AID 2283979)
Outline: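 Follow-up compounds (11 concentrations, triplicate) were incubated 16 h at 37C/5% CO2 with HEK293T RXRa-bla cells seeded at 2,500/well in charcoal-stripped-serum medium. ATP content by CellTiter-Glo luminescence gave viability; curves fitted in both directions against DMSO.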

Measured: AC50

CC(C)(Cl)[N+](=O)[O-]
inactive: [1] | [2] | [3]

CCS(=O)(=O)CCSP(=O)(OC)OC
inactive: [1] | [3]

C1CS1
inactive: [4] | [5] | [6] | [7]

CC[N+]1(C)CCCC(OC(=O)C(O)(c2ccccc2)c2ccccc2)C1 (configuration not stated)
inactive: [4] | [5] | [7] | [2]

CC(=O)O[C@H]1CC[C@H]2[C@@H]3CCC4=CC(=O)CCC4=C3C=C[C@]12C
inactive: [4] | [5] | [6] | [7] | [3]

FC(Cl)(Cl)Cl
inactive: [1] | [2]

NC(=S)c1c(Cl)cccc1Cl
inactive: [4] | [5] | [7] | [3]

S=C=Nc1ccccc1
inactive: [1] | [2]

O=[N+]([O-])c1cccc2cccnc12
inactive: [4] | [5] | [7] | [2] | [3]

NC(=S)C(N)=S
inactive: [4] | [5] | [7] | [2]

CC(N)Cc1ccc(O)cc1 (configuration not stated)
inactive: [4] | [5] | [7] | [2] | [3]

CCC(=O)O[C@@](Cc1ccccc1)(c1ccccc1)[C@@H](C)CN(C)C
inactive: [4] | [5] | [6] | [7] | [2] | [3]

CC(C)(C#N)C(C)(C)C#N
inactive: [4] | [5] | [6] | [7] | [2] | [3]

CN=CNc1ccc(C)cc1C
inactive: [4] | [5] | [7] | [2] | [3]

Nc1ccccc1-c1ccccc1
inactive: [4] | [5] | [7] | [3]

CCC1COC(Cn2cncn2)(c2ccc(Cl)cc2Cl)O1 (configuration not stated)
active: [8] 60.3 µM
inactive: [4] | [5] | [7] | [9] | [10]

C[N+](C)(C)CCCl
inactive: [4] | [5] | [3]

Cc1nnc(-c2ccccc2)c(=O)n1N
inactive: [4] | [5]

CN1C(=O)[C@@H](NC(=O)c2cc3ccccc3[nH]2)N=C(c2ccccc2)c2ccccc21
active: [13] 10.7 µM
not listed: [1] | [2] | [3] | [8] | [9] | [10]
inactive: all other assays above

O=C1CC(=O)NC(=O)N1
inactive: [4] | [6] | [7] | [3]

CCCCCC[N+](=O)[O-]
inactive: [4] | [6] | [2]

Clc1ccc(C(Cl)(Cl)Cl)c(Cl)c1
inactive: [4] | [5] | [3]
